Screening results deposited in PubChem BioAssay by several laboratories.
Lmaj promast: Leishmania major promastigote growth inhibition. Leishmania major promastigotes, resazurin fluorescence viability. hit rate 9% among 200,000. inhibition, % at 10 µM; in the data active = inhibition above about 50%;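 also: promastigotes grown with compound for 44 hours at 28 °C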
Cl transport mod: KCC2 (human) Cl- transport modulation. Q9H2X9. KCC2 cells, thallium flux FluoZin-2 fluorescence. B-score of Tl+ flux slope (higher = more flux/activation; lower = inhibition) at 10 µM. hit rate 2.2% among 190,000. AID 1456;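 active = thallium flux slope and its plate-corrected score both differing from the plate sample mean at a set confidence after two filtering rounds, in either direction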;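 also: slope of fluorescence scaled to starting intensity during 10 to 20 s after thallium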
ROMK primary: modulates human ROMK potassium channel activity; AID 1918; B-score at 10 µM; P48048; Tet-inducible ROMK, thallium flux fluorescence; actives lie on both sides; hit rate 2% among 130,000;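 active = signal ratio slope over the read window, or its plate-corrected B-score, at least 3 SD from the plate mean, either direction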;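 also: B-score of the F/F0 ratio slope over 7 to 12 s after thallium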
WT yeast gro inh: growth inhibition of WT yeast, mitochondrial fusion screen | mitochondrial fusion phenotypic screen, WT strain | inhibition, % at 10 µM | hit rate 2.1% among 190,000; in the data active = inhibition above about 58%; tested in S. cerevisiae
m-calpain inh: blocks pig calpain II enzyme activity; AID 1236; hit rate 0.37% among 220,000; purified calpain II, fluorogenic peptide substrate, 30 min; inhibition, % at 16 µM;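 active = inhibition above about 50%, limit read from the data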
ROMK hit retest: retested hit modulating human ROMK potassium channel | shares compounds with ROMK primary | AID 1917 | hit rate 54% among 3,000 | ROMK thallium flux, fluorescence ratio; stronger effect = lower value | normalized thallium flux (F/F0 slope) at 10 µM;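 active = Flux at 10 µM at least 3 SD below or above vehicle control mean in one or both replicates; inconclusive = no clear call, values can overlap the other calls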
An asterisk follows results filed as active; ? = inconclusive; · = no result shown. A selection: hits, their analogues and other compounds. The true share with any hit is near 12%.

SMILES	Lmaj promast	Cl transport mod	ROMK primary	WT yeast gro inh	m-calpain inh	ROMK hit retest
O=c1cc(CSc2nnc(-c3cccs3)n2Cc2ccccc2)nc2sc3ccccc3n12	1	-2.7	·	20	-170	0.064*
CC(C)Cn1c(SCC(=O)NCc2ccc(Cl)cc2)nnc1-c1cccc(S(=O)(=O)N2CCOCC2)c1	-5	-0.66	-0.49	-3	5	·
O=S(=O)(c1ccccc1)N1CC=C(c2ccccc2)CC1	2	-0.35	-0.023	3	12	·
Clc1ccc2nc(SCc3nnc(-c4ccccc4)o3)[nH]c2c1	10	·	-3.4*	11	-4	0.055*
CC1(C)Cc2c(C#N)c(SCC(=O)c3ccccc3)nc(N3CCOCC3)c2CO1	-4	-0.61	-3.9*	-14	16	0.053*
Cc1ccc(S(=O)(=O)N2CCC(=O)N(C(CO)Cc3ccccc3)CC2)cc1 (centres undefined)	-11	-1.2	1.1	-8	-6	·
Cn1nnc(NC(=O)c2cccc([N+](=O)[O-])c2)n1	·	0.41	0.071	·	-1	·
O=C(NS(=O)(=O)c1ccc2c(c1)OCCO2)c1ccccc1	-11	-0.017	0.2	1	-6	·
CCOC(=O)N1CCN(C(=O)CSCC(=O)Nc2nc(-c3ccc(C)cc3)cs2)CC1	5	-1.1	·	-19	8	·
CCCN1CCN(CCCNC(=O)c2cc3c(=O)[nH]c4ccccc4c3s2)CC1	20	-1.2	-3.8*	-16	-286	0.059*
Cc1cccc(Nc2ncccc2C(=O)O)c1C	-8	-0.98	·	·	7	0.079
Cc1ccc(OCc2nnc(N)s2)cc1C	·	-0.018	0.062	·	-12	·
CC(=O)C(Sc1ncnc2c1nnn2-c1ccc(F)cc1)C(=O)N(C)C (centres undefined)	-12	-0.024	·	-16	-2	0.073
O=C(Nc1ccccc1Cl)c1csc(-c2cccnc2)n1	·	-0.31	5.2*	·	-5	0.1*
COc1cccc2sc(NNC(=O)C3=COCCO3)nc12	7	-0.13	-0.2	0	-17	·
O=C(N1CCN(c2ccccn2)CC1)N1c2ccccc2Sc2ccccc21	19	0.037	3.3*	72*	48	0.09
O=C(CN1CCN(Cc2ccccc2Cl)C1=O)NC1CCCCCCC1	20	·	-2.6*	11	-17	0.057*
O=C(c1ccc(C(F)(F)F)cc1)N1CCC(=O)N(C(COCc2ccc(C(F)(F)F)cc2)Cc2ccccc2)CC1 (centres undefined)	24	-0.82	-4.1*	45	31	0.066*
CCOC(=O)CN(C(=O)CNC(=O)c1cccs1)C(C(=O)NC1CCCCC1)c1cccs1 (centres undefined)	0	0.86	·	15	27	0.075
CCS(=O)(=O)CCSc1nc2ccccc2o1	-2	-0.95	·	-5	-10	·
CCOc1ccc(-c2[nH]ncc2-c2ccc(OC)c(OC)c2)c(O)c1	-10	-0.84	3.7*	3	-5	0.099*
O=[N+]([O-])c1cc(S(=O)(=O)NC2=NCCCCC2)ccc1NCC1CCCCC1	4	-0.2	-7.6*	38	1	0.059*
Cc1c(CN2CCC(CO)(Cc3ccccc3)CC2)c2ccccc2n1C	40	-0.18	-2.4*	0	20	0.06*
Cc1cccc(N2C(=O)CC(N3CCN(Cc4ccc(Cl)cc4)CC3)C2=O)c1 (centres undefined)	2	-1.2	-0.76	-32	12	?
CN(C)/C=C(/C(=O)c1ccc(Cl)cc1)S(=O)(=O)c1ccc(Cl)cc1	-5	-0.1	·	5	-23	0.082
SMILES	Lmaj promast	Cl transport mod	ROMK primary	WT yeast gro inh	m-calpain inh	ROMK hit retest
CN(C)CCNC(=O)CNC(=S)N(CCCN1CCOCC1)Cc1cccs1	-1	0.55	-8.5*	-5	20	0.079
O=C(NCc1ccccc1Cl)C1CCN(S(=O)(=O)c2ccc(F)cc2)CC1	1	0.25	·	3	-18	·
Cc1cc(C)nc(NC(=O)c2cccc(Cl)c2)n1	-4	-0.61	·	-14	-3	·
COc1ccc(CC(NC(C)=O)C(=O)N2CCN(C(=O)Nc3cccc(F)c3)CC2)cc1OC (centres undefined)	-4	0.22	-0.2	-15	-22	·
Cc1ccc(SC(C)c2nc(-c3ccncc3)no2)cc1 (centres undefined)	-1	-0.59	-3.1*	16	-20	0.067*
Cc1cc(/C=N/NC(=O)c2cccc(F)c2)c(C)n1-c1ccccc1	-5	-0.081	4.8*	-7	0	0.092
CN1CC(=O)N(CC(=O)Nc2cccc(S(=O)(=O)N3CCOCC3)c2)C1=O	-2	0.49	0.033	5	-33	·
CCOc1ccc(-c2nc(CSCC(=O)N3CCN(c4cccc(OC)c4)CC3)c(C)o2)cc1	5	·	·	3	6	0.067*
O=C(CSc1ncnc2nc[nH]c12)Nc1nnc(SCc2ccc(Cl)c(Cl)c2)s1	-3	1.4	0.29	19	-101	·
C=CCOc1c(Br)cc(/C=N/O)cc1OCC	27	-0.73	-3.8*	-6	-2	0.057*
COc1cc(/C=C(\C#N)C(=O)c2c[nH]c3ccccc23)cc(OC)c1O	0	-2.9	-5.6*	0	12	0.041*
CCOC(=O)c1c(C)n(C)c2ccc(OC)c(NC(=O)CN3CCCCC3)c12	2	0.89	-4.1*	8	-24	0.056*
Cc1ccccc1NC(=O)c1ccc(S(=O)(=O)N(C)C)cc1	-2	·	·	11	-3	·
O=C(c1cc(Sc2cccc(Cl)c2)nc2ccccc12)N1CCN(c2ccccn2)CC1	5	0.11	-0.82	36	0	0.078
CCOC(=O)c1cnc2c(-c3cccc(Br)c3)cnn2c1C	-5	-0.3	0.24	-11	-25	·
N#Cc1c(-c2cccc(F)c2)cc(-c2ccccc2)nc1Br	-5	0.79	0.84	-9	-172	·
CC(=O)Nc1ccccc1C(=O)C(=O)Nc1ccc(C(=O)NCC2CCCO2)cc1 (centres undefined)	-1	1.1	2.5	11	11	·
CC(=O)N1N=C(c2ccc(C)cc2)OC1c1ccc(C)cc1 (centres undefined)	-7	0.21	-0.024	18	-139	·
CCCCSc1nnc(CSc2ncccn2)n1C	-5	1.4	0.96	-16	-25	·
Cc1ccc(S(=O)(=O)N2CCC(=O)N(C(COCc3ccc(Cl)c(Cl)c3)Cc3ccccc3)CC2)cc1 (centres undefined)	15	-2.6	-4.7*	17	5	0.061*
COc1cc(/C=C(\C#N)c2nc3ccccc3[nH]2)cc(OC)c1O	8	·	·	3	-20	0.038*
NC(CCC(=O)O)C12CC3CC(CC(C3)C1)C2 (centres undefined)	-3	0.75	2.5*	-7	8	?
